What all share (test): NCI-60 one-dose screen, 48 h (100 = growth as untreated, 0 = no growth, -100 = all killed)
What all share (settings): 10 µM unless noted

Assay [1] relates to DU-145 prostate.
Assay [2] concerns K-562 leukemia.
The subject of assay [3] is MALME-3M melanoma.
The subject of assay [4] is MDA-MB-231 breast.
Assay [5] deals with RXF 393 renal.
The subject of assay [6] is SF-268 CNS.
For assay [7], the system named is SF-295 CNS.
Assay [8] concerns SF-539 CNS.
Assay [9] relates to UACC-257 melanoma.
The test system of assay [10] is M14 melanoma.
Assay [11] deals with HCT-15 colon.
Assay [12] concerns HT29 colon.
The subject of assay [13] is SNB-75 CNS.
The subject of assay [14] is U251 CNS.
Assay [15] concerns PC-3 prostate.
For assay [16], the system named is SK-MEL-5 melanoma.
In assay [17] the test system is UACC-62 melanoma.
Assay [18] has as its system LOX IMVI melanoma.
In assay [19] the test system is SK-MEL-28 melanoma.
Assay [20] deals with SNB-19 CNS.

Data on 8 molecules can be found in PubChem BioAssay (NCI).

The panel holds about 83,000 compounds, 20% with a hit somewhere; the sample as a whole holds those more often.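 Cells were grown in 96-well plates and exposed to the test compound at a single concentration for 48 hours; results are reported as percent growth, with values below 10 considered active.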 Unmarked numbers belong to inactive results. Calls of active or inactive are those of the source.

Consider `Cn1c2ccccc2c2c3c(c4c5ccccc5n(CCCCCC#N)c4c21)C(=O)N(O)C3=O`, for which the growth is 16.3% in [1]; 16.2% in assay [2]; 28.6% in assay [3]; 27.9% in assay [4]; -21.8% (active) in assay [5]; 12.2% in [6]. In addition, the growth in assay [7] was 9.59% (active); in [8], -33% (active); in [9] it was 15.6%; in [10] it was 1.43% (active); in [11] it was 13.9%; in assay [12], 4.37% (active). Further, the growth in assay [13] was 17.2%; in assay [14] it was 12.8%; in assay [15], 24.3%; in assay [16], -80.3% (active); in assay [17], -18.5% (active); in assay [18], -66.7% (active). Further, the growth in assay [19] is 6.74% (active).
Turning to `CN(C)c1ccc(/C=C(\C#N)c2nc3ccccc3s2)cc1`, the growth is 120% in assay [1]; 119% in assay [2]; 111% in assay [3]; 106% in [4]; 116% in [5]; 102% in assay [6]. Further, the growth in assay [7] was 92.9%; in assay [8] it was 100%; in assay [9], 93.5%; in [10], 110%; in assay [11], 106%; in assay [12], 100%. Moreover, the growth was 89.4% in assay [13]; 106% in assay [14]; 105% in [15]; 98.4% in assay [16]; 101% in assay [17]; 113% in assay [18]. In addition, the growth in assay [19] is 119%.
Take `CCCCCCCCCc1cc(CN2CCCCC2)c(O)c(CN2CCCCC2)c1`: the growth in assay [1] was 66.4%; in [2], 31.8%; in assay [3], 75.1%; in [4], 30.9%; in assay [5] it was 78.3%; in assay [6] it was 71.7%. The growth is 64.6% in assay [7]; 60.9% in assay [8]; 58.8% in assay [9]; 68.3% in [10]; 52.3% in assay [11]; 40.5% in assay [12]. For the same molecule, the growth in assay [13] was 60.6%; in [14], 45.1%; in [15] it was 53.7%; in assay [16], 40%; in assay [17] it was 72.9%; in [18] it was 48.6%. In [19], the growth was 74%.
On to `COc1cc(C#N)cc(OC)c1OCCN(CCOc1c(OC)cc(C#N)cc1OC)S(=O)(=O)c1ccc(C)cc1`, for which the growth was 115% in assay [1]; 94% in [2]; 108% in assay [3]; 112% in assay [4]; 70.9% in assay [5]; 107% in [6]. Also, the growth in assay [7] was 94.2%; in assay [8] it was 105%; in [9] it was 97.7%; in assay [10], 99.7%; in assay [11], 108%; in [12], 111%. Besides, the growth in [13] is 92.7%; in [14], 103%; in assay [16], 61.8%; in assay [17], 96.8%; in assay [18], 93.1%; in assay [19], 118%.
Take `COc1cc(NC(N)=NCC(C)(C)COc2ccc(C(F)(F)F)cc2)cnc1C#N`: the growth in assay [1] was 81.6%; in [2] it was 34.5%; in assay [3], 57.6%; in assay [4] it was 57%; in [5] it was 41%; in assay [6], 50.4%. Moreover, the growth in assay [7] is 82.9%; in [8], 72%; in assay [9] it was 69.1%; in [10] it was 45.6%; in assay [11] it was 59.9%; in assay [12] it was 26.9%. For the same molecule, the growth was 70.6% in assay [20]; 59.9% in assay [14]; 49.3% in assay [15]; 26.9% in assay [16]; 61.7% in assay [17]; 67.1% in [18]. Moreover, the growth in assay [19] was 85.5%.
As to `Cc1ccc2c(c1)C(=O)/C(=C/c1ccc(OCC(=O)c3ccccc3)cc1)O2`, the growth in assay [1] is 107%; in [2], 106%; in [3], 114%; in assay [4], 84%; in [5] it was 89%; in [6] it was 101%. Further, the growth in [7] was 78.8%; in assay [8], 92.9%; in assay [9] it was 90.1%; in [10], 95.8%; in assay [11] it was 75.3%; in assay [12], 101%. In addition, the growth in assay [13] was 109%; in assay [14], 99.1%; in [16], 86.9%; in assay [17], 63.8%; in assay [18] it was 102%; in [19], 112%.
As for `Cc1cc(-c2nc3ccccc3s2)ccc1NC(=O)COc1ccc(Cl)cc1`, the growth is 130% in assay [1]; 93.7% in assay [2]; 106% in [3]; 96.9% in assay [4]; 139% in assay [5]; 109% in assay [6]. The growth is 120% in assay [7]; 105% in [8]; 120% in [9]; 100% in assay [10]; 92.7% in assay [11]; 101% in assay [12]. Also, the growth in assay [13] was 84.4%; in assay [14] it was 94.1%; in assay [15] it was 83.2%; in assay [16], 98.8%; in assay [17], 96.1%; in [18], 94.5%. In assay [19], the growth was 114%.
`COC1=CC(=O)C(OC)=C(OC)C1=O`: the growth in assay [1] is 106%; in assay [2], 63.9%; in assay [3], 92.1%; in assay [4], 86%; in assay [5], 111%; in [6] it was 94.3%. Also, the growth was 99.3% in assay [7]; 90.7% in assay [8]; 107% in [9]; 93.2% in [10]; 102% in [11]; 107% in assay [12]. The growth in assay [13] is 90.1%; in assay [14], 100%; in assay [15] it was 98.1%; in assay [16], 97.5%; in assay [17], 87.5%; in assay [18], 84.6%. In [19], the growth was 98.6%.
